Most compounds without a hit are left out; they make up all but 2.1% or so of the library.
HIV Env fusion = HIV envelope-mediated fusion inhibition. HeLa-JRFL Env/CEM21 cell fusion, luciferase. inhibition, % at 12.3 µM. 1.1% of 360,000 active. AID 651610;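 active = mean replicate inhibition score of at least 50 and every replicate individually at or above 50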;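 note: 0% = plate neutral controls and 100% = maraviroc near 300 nM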
aDG glyco up = increases alpha dystroglycan glycosylation. Pro5-aDG cells, alpha-DG glycosylation AlphaScreen (IIH6); 0% Pro5, 100% B10-LARGE cell signal. AID 624168. 0.22% of 360,000 active. activation, % at 10 µM;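 active = activation of at least 8% versus controls, or a plate z-score of at least 8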;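 note: Pro5 are CHO cells carrying HIG-tagged alpha-DG that lacks glycosylation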
NR2F2 inh = blocks human COUP-TFII nuclear receptor | P24468 | HEK293T NGFI-A luciferase reporter, luminescence | inhibition, % at 8.6 µM | 0.7% of 370,000 active | AID 686940;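 active = inhibition above a per-plate cutoff, mean inhibition of test wells between control levels plus 3 SD, cut at about 38% in these data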;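 note: cells cotransfected with COUP-TFII expression vector driving the NGFI-A reporter; 0% = median of COUP-TF2 test wells and 100% = reporter-only cells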
Target sequence (P24468 whole entry, looked up): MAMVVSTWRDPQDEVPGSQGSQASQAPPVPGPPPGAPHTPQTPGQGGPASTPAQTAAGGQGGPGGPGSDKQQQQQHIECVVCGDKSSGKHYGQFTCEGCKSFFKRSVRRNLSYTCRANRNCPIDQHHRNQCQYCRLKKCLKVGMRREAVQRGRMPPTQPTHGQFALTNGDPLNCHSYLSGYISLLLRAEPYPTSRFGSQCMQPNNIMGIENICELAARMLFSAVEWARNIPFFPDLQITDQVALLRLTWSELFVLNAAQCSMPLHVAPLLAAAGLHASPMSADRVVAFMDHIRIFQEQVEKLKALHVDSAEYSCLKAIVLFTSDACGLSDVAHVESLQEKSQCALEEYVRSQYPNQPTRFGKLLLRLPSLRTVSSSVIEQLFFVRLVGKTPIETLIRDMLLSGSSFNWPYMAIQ
GalR3 antag = human GalR3 antagonism; O60755; HEK293 GalR3-CNG cAMP membrane potential fluorescence; galR3 body fused to GalR1 C-terminus; inhibition, % at 3 µM; 0.44% of 360,000 active;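 active = inhibition above the screen-wide average plus 3 SD, cut at about 13% in these data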;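 note: forskolin and galanin both at EC90 stimulate the cells; cAMP rise reported by CNG channel membrane potential dye signal; 0% = forskolin plus galanin with DMSO and 100% = forskolin alone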
Target sequence (O60755 1-299 limits assumed): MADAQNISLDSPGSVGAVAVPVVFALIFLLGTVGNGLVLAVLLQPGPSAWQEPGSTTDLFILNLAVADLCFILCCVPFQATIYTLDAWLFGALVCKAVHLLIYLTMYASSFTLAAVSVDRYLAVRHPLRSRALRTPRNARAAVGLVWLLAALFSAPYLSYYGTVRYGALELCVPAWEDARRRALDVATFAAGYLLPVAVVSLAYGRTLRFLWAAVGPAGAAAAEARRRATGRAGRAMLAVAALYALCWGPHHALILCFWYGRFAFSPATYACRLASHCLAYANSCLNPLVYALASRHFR
Gli-Sufu block = antagonists of Gli-Sufu signaling; Sufu-KO-LIGHT fibroblasts, Gli luciferase reporter luminescence; 0.74% of 340,000 active; inhibition, % at 5 µM; AID 588413;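 active = inhibition above about 55%, limit read from the data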;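 note: 0% = DMSO-treated cells and 100% = wells with medium but no cells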
Numbers without * were called inactive; nt = not tested or not shown; ! = not confirmed by another sample; [ ] = dose if it differs, or a comment.

SMILES	HIV Env fusion	aDG glyco up	NR2F2 inh	GalR3 antag	Gli-Sufu block
Cn1c(N)c(C(=O)COC(=O)c2ccc(F)cc2Cl)c(=O)n(C)c1=O	7.8	0.2	-7.3	-1.6	-1.5
CCCNC(=O)C[C@@H]1C[C@H]2c3cc(NC(=O)Cc4ccncc4)ccc3O[C@H]2[C@@H](CO)O1	93.3*[16.7 µM]	nt	nt	nt	nt
CCn1c(C)nc2cc(-c3nc4n(n3)Cc3ccccc3-4)ccc21	nt	0.2	nt	nt	87.5*
COc1ccc([C@@H]2[C@@H]3C(=O)N(C(C)(C)C)C(=O)[C@@H]3[C@]3(CC(C)C)C(=O)N(c4cccc(F)c4)C(=O)N23)cc1	99.0*	0.0	4.5	-6.3	-1.1
N#C/C(=C\c1c(N(Cc2ccccc2)Cc2ccccc2)nc2ccccn2c1=O)C(N)=O	58.2*	-0.1	-8.1	-1.5	18.3
Cc1cccc(Cn2cnc3c(nnn3Cc3ccc(Cl)cc3)c2=O)c1	59.7*	0.5	-0.9	-5.4	9.6
COCCNC(=O)C[C@@H]1CC[C@H](NC(=O)NC2CCCC2)[C@@H](CO)O1	-28.2[16.7 µM]	nt	nt	nt	nt
Nc1nonc1C(=O)NCCNCc1ccccc1	nt	0.0	2.2	-0.7	-0.6
CCOC(=O)c1ccoc1CSCC(=O)N1CCN(S(=O)(=O)c2ccc(C)cc2)CC1	56.0*	1.1	17.1	-4.3	1.2
CN(C)c1ccc(O)c2c1CC1CC3[C@@H](N(C)C)C(=O)C(C(N)=O)=C(O)[C@]3(O)C(=O)C1=C2O (stereo not given in full)	73.4*	-0.3	8.4	nt	22.4
O=C(C[C@@H]1CC[C@H](NC(=O)C2CC2)[C@H](CO)O1)Nc1nccs1	8.6[16.7 µM]	nt	nt	nt	nt
CCCCn1c(N)c(N(CCOC)C(=O)CCNC(=O)NC23CC4CC(CC(C4)C2)C3)c(=O)[nH]c1=O	-0.1	0.0	-6.0	-4.5	-14.5
C[C@H](CO)N1C[C@H](C)[C@H](CN(C)S(=O)(=O)c2cccc(F)c2)Oc2cc(Br)ccc2S1(=O)=O	77.6*![16.7 µM]	0.1	-17.8	-5.8	nt
C[C@@H]1CN([C@H](C)CO)C(=O)c2cc(NS(=O)(=O)c3ccccc3)ccc2O[C@@H]1CN(C)Cc1ccc(C(=O)O)cc1	15.2[16.7 µM]	nt	nt	nt	nt
O=[N+]([O-])c1ccc(-c2nc(C(Cl)Cl)c3ccccc3n2)cc1	73.6*	-0.5	-4.8	-3.3	35.2
CCOC(=O)c1c(C)oc2c1C(=O)c1ccccc1C2=O	-14.0	9.7*	-9.0	-3.4	-3.9
CCOc1cc(S(=O)(=O)N(Cc2ccccc2)Cc2ccccc2)c(OCC)cc1-n1cnnn1	63.2*	-0.2	13.4	-5.2	8.8
FC(F)(F)c1cnc(N2CCN(C(=S)NCc3ccccc3)CC2)c(Cl)c1	15.1	0.1	1.6	-3.2	34.1
COc1ccc(NC(=O)C(=O)NCC2CCCN2S(=O)(=O)c2cccs2)cc1 (stereo not given)	83.3*	-0.2	10.4	-0.9	3.2
O=C(c1cccc(Cl)c1)N1CCC(=O)N(C(COCc2cccc(Cl)c2)Cc2ccccc2)CC1 (stereo not given)	59.6*	1.3	25.3	-7.3	11.5
CS(=O)(=O)N1[C@@H](C#N)[C@@H](c2ccc(-c3ccccc3F)cc2)[C@@H]1CO	14.1[16.7 µM]	nt	nt	nt	nt
Cc1ccc(C(=O)Nc2ccc3c(c2)OCO3)cc1S(=O)(=O)N1CCCC1	nt	0.6	-13.2	-6.2	10.5
Cc1ccc(-c2cnc3c(c2)C(=O)N([C@@H](C)CO)C[C@@H](C)[C@@H](CN(C)C(=O)c2ccc(F)cc2)O3)cc1	1.4[16.7 µM]	nt	nt	nt	nt
COc1ccc([Si](C)(C)[C@@H]2[C@@H](CCn3cc(CCO)nn3)O[C@]3(C(=O)N(c4ccccc4)c4ccccc43)[C@H]2C)cc1	48.2[16.7 µM]	nt	nt	nt	nt
COC(=O)c1ccc(NC(=O)c2ccc3nccnc3c2)cc1	-7.4	-0.1	-17.8	-7.3	-6.2
SMILES	HIV Env fusion	aDG glyco up	NR2F2 inh	GalR3 antag	Gli-Sufu block
C[C@@]12C(=O)N(CCc3c[nH]c4ccccc34)CC(=O)N1[C@H]1c3ccccc3OC[C@@H]1[C@@H]2c1ccccc1	82.3*	0.0	24.5	-4.9	-0.8
CCC(C)(C)NC(=O)C(c1ccc(C)cc1)N(CC1CCCO1)C(=O)c1csnn1 (stereo not given)	72.3*	0.1	-0.5	-9.1	22.6
Cc1noc(C)c1S(=O)(=O)Nc1ccc2c(c1)C(=O)N([C@H](C)CO)C[C@H](C)[C@@H](CN(C)S(=O)(=O)c1ccc(F)cc1)OCCCC[C@@H](C)O2	-7.7[16.7 µM]	nt	nt	nt	nt
CCOC(=O)/C(=C\c1cccnc1)C(=O)c1cc(C(C)=O)c(Nc2ccccc2)s1	nt	-1.2	nt	nt	60.0*
O=C1CN(C(=O)c2ccc(Br)o2)C(c2ccccc2)c2cc(Cl)ccc2N1 (stereo not given)	58.2*	0.1	14.0	-2.0	3.6
Cc1cccc(C(=O)N2CCc3cc(-c4nc(NC(=O)CN5CCCC5)sc4C)ccc32)c1	7.1	0.1	1.9	-9.3	-17.1
CC(C)NC(=O)N(C)C[C@@H]1OCCCC[C@H](C)Oc2ccc(NC(=O)c3ccccc3)cc2C(=O)N([C@@H](C)CO)C[C@@H]1C	-21.1[16.7 µM]	nt	nt	nt	nt
OCCOCCn1c(CCNc2nc(-c3ccc(Cl)cc3)cs2)nc2cc(Cl)c(Cl)cc21	81.1*	0.6	5.0	-4.2	2.0
C[C@H](CO)N1C[C@H](C)[C@H](CN(C)S(=O)(=O)c2cccs2)Oc2ccc(NC(=O)Cc3ccccc3)cc2CC1=O	95.5*[16.7 µM]	nt	nt	nt	nt
O=C(NC1CCCC1)N1CC(=O)N2[C@H](CO)[C@H](c3ccc(C4=CCCC4)cc3)[C@@H]2C1	-2.9[16.7 µM]	nt	nt	nt	nt
O=C(CCl)N(Cc1ccccc1)c1ccccc1	25.8	-0.5	18.0	-3.4	-16.6
O=Nc1c(O)c2ccccc2c2ccccc12	81.2*	2.5	30.8	-3.2	12.2
COc1cccc(C(=O)Nc2ccc3[nH]c(=O)[nH]c3c2)c1OC	60.1*	0.1	-34.8	-3.4	-17.3
CC1(C(=O)Nc2ccc3c(c2)OCCO3)CCC(=O)N1C1CC1 (stereo not given)	4.3	0.1	-12.1	-7.4	nt
C[C@@H]1CCCCO[C@H](CN(C)C(=O)Nc2ccc(F)cc2)[C@H](C)CN([C@H](C)CO)C(=O)c2cc(NS(C)(=O)=O)ccc2O1	-22.1[16.7 µM]	nt	nt	nt	nt
C[C@@H]1CN([C@@H](C)CO)S(=O)(=O)c2ccc(C3=CCCC3)cc2O[C@@H]1CN(C)C(=O)C1CCOCC1	69.7*[16.7 µM]	nt	nt	nt	nt
O=C(Nc1cc(Cl)ccc1-n1cncn1)c1ccco1	1.8	-0.3	-1.1	3.6	0.9
C#CCNC(=O)C1=C[C@H](c2cn(C(C)=O)c3ccccc23)C[C@H](OCCCCO)O1	13.0[16.7 µM]	nt	nt	nt	nt
COc1ccc(N(C(=O)c2ccco2)C(C(=O)NC2CCCC2)c2ccc(OC)c(OC)c2)cc1 (stereo not given)	55.2*	0.1	5.1	-5.5	0.1
CCC(=O)N(C)C[C@@H]1Oc2cc(C#CC3CC3)ccc2S(=O)(=O)N([C@H](C)CO)C[C@H]1C	10.4[16.7 µM]	nt	nt	nt	nt
Cc1ccc(/C=N/Nc2ccnc3cc(Cl)ccc23)c(C)c1	20.9	-0.9	5.7	-5.6	60.1*
Cc1ccc(-c2csc(NC(=O)C3=COCCO3)n2)cc1	-28.7	0.1	-36.4	-4.3	-60.2

Assay outcomes: PubChem, several laboratories
